Reference: PubChem BioAssay AID1159580 (chemical genetic matrix, 2015)
Several values for one entry are separate records, joined by “and”; a condition that tells them apart may be missing. Equal values may be shown once. Among all 5,500 compounds or so, about 2,000 (36%) were called active. Inconclusive results (about 18%) are left out. Rule as the data show it: active = normalized growth mostly below about 0.91 (no sharp cut-off); inconclusive = no clear call, values can overlap the other calls; inactive = mostly above about 0.92. The list shows a part of the results.

Experiment: chemical genetic growth profiling, strain panel (AID 1159580);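 also: tested at 20 µM; growth read once vehicle control cultures reached saturation at 30 °C; 1 = growth at the plate median or of vehicle wells; lower values mean less growth of the strain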
Conditions: growth OD

Measured: normalized growth

CCN(CC)CCNC(=O)c1cc(S(C)(=O)=O)ccc1OC
inactive: S. cerevisiae deletion strains, locus YJR066W, strain TOR1, stronger effect = lower value 0.947 | S. cerevisiae deletion strains, locus YJR075W, strain HOC1, stronger effect = lower value 1.03 and 0.995 | S. cerevisiae deletion strains, locus YKL009W, strain mrt4, stronger effect = lower value 1.02 | S. cerevisiae deletion strains, locus YKL068W, stronger effect = lower value 1.01 | S. cerevisiae deletion strains, locus YKL085W, strain MDH1 (second series), stronger effect = lower value 1.02 | S. cerevisiae deletion strains, locus YKL085W, strain MDH1, stronger effect = lower value 1.02 | S. cerevisiae deletion strains, locus YKL160W, strain elf1, stronger effect = lower value 0.944 | S. cerevisiae deletion strains, locus YKL190W, strain CNB1, stronger effect = lower value 1.01 | S. cerevisiae deletion strains, locus YKR001C, strain vps1, stronger effect = lower value 1.01 | S. cerevisiae deletion strains, locus YKR026C, strain gcn3, stronger effect = lower value 0.979 | S. cerevisiae deletion strains, locus YKR091W, strain srl3, stronger effect = lower value 0.962 | S. cerevisiae deletion strains, locus YLL001W, strain dnm1, stronger effect = lower value 0.94 | S. cerevisiae deletion strains, locus YLL026W, stronger effect = lower value 0.975 | S. cerevisiae deletion strains, locus YLL041C, strain sdh2, stronger effect = lower value 0.972 | S. cerevisiae deletion strains, locus YLR027C, strain aat2, stronger effect = lower value 0.963 | S. cerevisiae deletion strains, locus YLR039C, strain RIC1, stronger effect = lower value 1.03 | S. cerevisiae deletion strains, locus YLR058C, strain SHM2, stronger effect = lower value 1.01 | S. cerevisiae deletion strains, locus YLR102C, strain apc9, stronger effect = lower value 1.01 | S. cerevisiae deletion strains, locus YLR113W, strain HOG1, stronger effect = lower value 0.984 | S. cerevisiae deletion strains, locus YLR221C, strain rsa3, stronger effect = lower value 0.948 | S. cerevisiae deletion strains, locus YLR258W, strain gsy2, stronger effect = lower value 0.981 | S. cerevisiae deletion strains, locus YLR262C, strain YPT6 (second series), stronger effect = lower value 0.976 | S. cerevisiae deletion strains, locus YLR262C, strain YPT6, stronger effect = lower value 1.06 | S. cerevisiae deletion strains, locus YLR268W, strain sec22, stronger effect = lower value 1.02 | S. cerevisiae deletion strains, locus YLR320W, strain mms22, stronger effect = lower value 0.941 | S. cerevisiae deletion strains, locus YLR330W, strain CHS5, stronger effect = lower value 1.01 | S. cerevisiae deletion strains, locus YLR342W, strain FKS1 (second series), stronger effect = lower value 1.02 | S. cerevisiae deletion strains, locus YLR342W, strain FKS1, stronger effect = lower value 0.963 | S. cerevisiae deletion strains, locus YLR357W, strain rsc2, stronger effect = lower value 0.927 | S. cerevisiae deletion strains, locus YLR370C, strain arc18, stronger effect = lower value 0.969 | S. cerevisiae deletion strains, locus YLR371W, strain rom2, stronger effect = lower value 1.01 | S. cerevisiae deletion strains, locus YLR384C, strain iki3, stronger effect = lower value 0.971 | S. cerevisiae deletion strains, locus YLR418C, strain cdc73, stronger effect = lower value 1.04 | S. cerevisiae deletion strains, locus YML016C, strain PPZ1, stronger effect = lower value 1.01 | S. cerevisiae deletion strains, locus YML032C, strain rad52, stronger effect = lower value 1.01 | S. cerevisiae deletion strains, locus YML120C, strain ndi1, stronger effect = lower value 0.944 | S. cerevisiae deletion strains, locus YML124C, strain tub3, stronger effect = lower value 1.01 | S. cerevisiae deletion strains, locus YMR058W, strain fet3, stronger effect = lower value 0.969 | S. cerevisiae deletion strains, locus YMR078C, strain ctf18, stronger effect = lower value 1.01 | S. cerevisiae deletion strains, locus YMR125W, strain sto1, stronger effect = lower value 0.963 | S. cerevisiae deletion strains, locus YMR129W, stronger effect = lower value 0.974 | S. cerevisiae deletion strains, locus YMR205C, strain PFK2, stronger effect = lower value 0.941 | S. cerevisiae deletion strains, locus YMR223W, strain ubp8, stronger effect = lower value 1.03 | S. cerevisiae deletion strains, locus YMR231W, strain pep5, stronger effect = lower value 0.973 | S. cerevisiae deletion strains, locus YMR263W, strain SAP30, stronger effect = lower value 1 | S. cerevisiae deletion strains, locus YMR307W, strain GAS1, stronger effect = lower value 1.06 and 0.987 | S. cerevisiae deletion strains, locus YNL067W, strain RPL9B, stronger effect = lower value 1 | S. cerevisiae deletion strains, locus YNL071W, strain lat1, stronger effect = lower value 0.975 | S. cerevisiae deletion strains, locus YNL128W, strain TEP1, stronger effect = lower value 1.02 | S. cerevisiae deletion strains, locus YNL153C, strain GIM3, stronger effect = lower value 1.02 | S. cerevisiae deletion strains, locus YNL175C, strain NOP13, stronger effect = lower value 1.01 | S. cerevisiae deletion strains, locus YNL183C, strain NPR1, stronger effect = lower value 0.921 | S. cerevisiae deletion strains, locus YNL197C, strain WHI3, stronger effect = lower value 1.03 | S. cerevisiae deletion strains, locus YNL209W, strain ssb2, stronger effect = lower value 0.972 | S. cerevisiae deletion strains, locus YNL224C, strain SQS1, stronger effect = lower value 1 | S. cerevisiae deletion strains, locus YNL233W, strain BNI4, stronger effect = lower value 1 | S. cerevisiae deletion strains, locus YNL248C, strain rpa49, stronger effect = lower value 0.971 | S. cerevisiae deletion strains, locus YNL250W, strain rad50, stronger effect = lower value 1.04 | S. cerevisiae deletion strains, locus YNL271C, strain bni1, stronger effect = lower value 1 | S. cerevisiae deletion strains, locus YNL298W, strain CLA4, stronger effect = lower value 1.01 | S. cerevisiae deletion strains, locus YNL307C, strain MCK1, stronger effect = lower value 1.02 | S. cerevisiae deletion strains, locus YNL322C, strain KRE1 (second series), stronger effect = lower value 0.956 | S. cerevisiae deletion strains, locus YNL322C, strain KRE1, stronger effect = lower value 0.961 | S. cerevisiae deletion strains, locus YNR049C, strain mso1, stronger effect = lower value 0.96 | S. cerevisiae deletion strains, locus YNR052C, strain pop2, stronger effect = lower value 1.01 | S. cerevisiae deletion strains, locus YOL006C, strain TOP1, stronger effect = lower value 1.01 | S. cerevisiae deletion strains, locus YOL012C, strain htz1 0.994 | S. cerevisiae deletion strains, locus YOL147C, strain pex11, stronger effect = lower value 1.01 | S. cerevisiae deletion strains, locus YOR001W, strain rrp6, stronger effect = lower value 0.968 | S. cerevisiae deletion strains, locus YOR061W, strain CKA2, stronger effect = lower value 1.01 | S. cerevisiae deletion strains, locus YOR069W, strain VPS5, stronger effect = lower value 1.01 | S. cerevisiae deletion strains, locus YOR070C, strain gyp1, stronger effect = lower value 0.98 | S. cerevisiae deletion strains, locus YOR080W, strain dia2, stronger effect = lower value 0.959 | S. cerevisiae deletion strains, locus YOR083W, strain WHI5 (second series), stronger effect = lower value 1 | S. cerevisiae deletion strains, locus YOR083W, strain WHI5, stronger effect = lower value 0.94 | S. cerevisiae deletion strains, locus YOR106W, strain vam3, stronger effect = lower value 0.939 | S. cerevisiae deletion strains, locus YOR136W, strain idh2, stronger effect = lower value 1.01 | S. cerevisiae deletion strains, locus YOR144C, strain elg1, stronger effect = lower value 1.01 | S. cerevisiae deletion strains, locus YOR184W, strain ser1, stronger effect = lower value 1.01 | S. cerevisiae deletion strains, locus YOR231W, strain MKK1, stronger effect = lower value 0.978 | S. cerevisiae deletion strains, locus YOR265W, strain rbl2, stronger effect = lower value 0.979 | S. cerevisiae deletion strains, locus YOR270C, strain vph1, stronger effect = lower value 0.933 | S. cerevisiae deletion strains, locus YOR290C, strain snf2, stronger effect = lower value 0.928 | S. cerevisiae deletion strains, locus YOR316C, strain cot1, stronger effect = lower value 1.01 | S. cerevisiae deletion strains, locus YPL051W, strain arl3, stronger effect = lower value 1 | S. cerevisiae deletion strains, locus YPL055C, strain LGE1, stronger effect = lower value 0.983 and 0.98 | S. cerevisiae deletion strains, locus YPL078C, strain atp4, stronger effect = lower value 0.962 | S. cerevisiae deletion strains, locus YPL106C, strain sse1, stronger effect = lower value 0.931 | S. cerevisiae deletion strains, locus YPL240C, strain hsp82, stronger effect = lower value 0.988 | S. cerevisiae deletion strains, locus YPL256C, strain CLN2, stronger effect = lower value 0.981 | S. cerevisiae deletion strains, locus YPR119W, strain clb2, stronger effect = lower value 1 | S. cerevisiae deletion strains, locus YPR141C, strain kar3, stronger effect = lower value 1.01 | S. cerevisiae deletion strains, locus YPR163C, strain tif3, stronger effect = lower value 1.01 | S. cerevisiae deletion strains, locus YPR167C, strain met16, stronger effect = lower value 1.01 | S. cerevisiae deletion strains, strain wtn01, stronger effect = lower value 1.01 | S. cerevisiae strains, strain wild type, stronger effect = lower value 1.01
